Some test systems named below: EKVX NSCLC; SN12C renal; UO-31 renal; TK-10 renal; ACHN renal; CAKI-1 renal; A498 renal; CCRF-CEM leukemia; MOLT-4 leukemia; SR leukemia.
What all share (assay): NCI-60 one-dose screen, 48 h (100 = growth as untreated, 0 = no growth, -100 = all killed)
Holding throughout (conditions): 10 µM unless noted

This is part of a sample that, as a whole, favours compounds with a hit. Of some 83,000 tested, about 20% had one in any assay.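 Growth was measured after 48 h exposure to one concentration of compound in 96-well plates. Values under 10 count as active.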 Unmarked numbers belong to inactive results. Activity calls are given as the source filed them.

Consider `Cc1cc2c(c(C)c1Cl)C(=O)/C(=C/c1ccco1)O2`, for which the growth with EKVX NSCLC was 83.4%; in the test on SN12C renal, 96%; in the test on UO-31 renal, 78.3%; with TK-10 renal, 93.9%; with ACHN renal, 92.2%; in the test with CAKI-1 renal, 93.7%. For the same molecule, the growth is 104% in the test with A498 renal, 95.6% with CCRF-CEM leukemia, 97.3% in the test with MOLT-4 leukemia and 69.7% with SR leukemia.
Turning to `COC(=O)/C(CCC=C(C)C)=C1\[C@@H](OC(C)=O)C[C@@]2(C)[C@H]1C[C@@H](O)[C@H]1[C@@]3(C)CC[C@H](NCc4ccccc4)[C@@H](C)[C@@H]3CC[C@@]12C`, the growth is 63% with EKVX NSCLC; 75.6% with SN12C renal; 47.5% in the test with UO-31 renal; 111% in the test with TK-10 renal; 79.2% in the test on ACHN renal; 72.5% with CAKI-1 renal. The growth in the test with A498 renal is 98.1%; in the test on CCRF-CEM leukemia it was 50.9%; in the test on MOLT-4 leukemia, 28.1%; in the test with SR leukemia, 0.245% (active).
As to `COc1ccc(C2C3=C(COC3=O)N(CCO)c3cc4c(cc32)CCC4)cc1` (stereo not given), the growth is 66.7% with EKVX NSCLC; 95.1% with SN12C renal; 75.7% in the test on UO-31 renal; 77.9% in the test on TK-10 renal; 67.7% in the test on ACHN renal; 48% in the test on CAKI-1 renal. The growth with A498 renal was 73.2%; in the test with CCRF-CEM leukemia it was 64.3%; in the test on MOLT-4 leukemia it was 45.4%; in the test on SR leukemia it was 35.8%.
Consider `O=c1c2cc(F)ccc2sc2c(NCCN3CCCC3)nc3ccccc3c12`, for which the growth was 66.2% in the test on EKVX NSCLC; 70.4% with SN12C renal; 45.3% in the test with UO-31 renal; 64.8% in the test on TK-10 renal; 35.6% with ACHN renal; 62.8% with CAKI-1 renal. Also, the growth is 26% with A498 renal, 33.5% with CCRF-CEM leukemia, 5.14% (active) in the test with MOLT-4 leukemia and 16.7% with SR leukemia.
As for `O=C(Nc1ccc(Cl)cc1)c1cc2ccccc2cc1OP(=O)(O)O`, the growth with EKVX NSCLC was 24.8%; in the test with SN12C renal it was 41.4%; in the test on UO-31 renal, 2.13% (active); in the test on TK-10 renal, 18.7%; in the test with ACHN renal it was 17.2%; with CAKI-1 renal, -8.12% (active). Further, the growth in the test on A498 renal is 28.7%; with CCRF-CEM leukemia, 18.2%; in the test on MOLT-4 leukemia, 38.9%; in the test on SR leukemia it was 53.9%.
In the case of `CC(C)C[C@H](C(=O)N[C@@H](C)C(N)=O)N1CC=CCN(O)S1(=O)=O`, the growth is 176% [5 µM] in the test on EKVX NSCLC; 106% [5 µM] in the test with SN12C renal; 109% [5 µM] in the test on UO-31 renal; 106% [5 µM] in the test on TK-10 renal; 94.7% [5 µM] in the test with ACHN renal; 115% [5 µM] in the test on CAKI-1 renal. The growth was 125% [5 µM] in the test with A498 renal, 105% [5 µM] in the test with CCRF-CEM leukemia, 102% [5 µM] in the test on MOLT-4 leukemia and 95.3% [5 µM] with SR leukemia.
`O=C1/C(=C/c2ccc(O)cc2)COc2ccc(O)c(O)c21`: the growth was 71.5% in the test on EKVX NSCLC; -4.74% (active) in the test on SN12C renal; -88.5% (active) with UO-31 renal; 54.1% with TK-10 renal; -16.2% (active) in the test on ACHN renal; 6.4% (active) in the test on CAKI-1 renal. In addition, the growth in the test on A498 renal was 98.4%; with CCRF-CEM leukemia it was 9.61% (active); in the test on MOLT-4 leukemia it was 4.43% (active); in the test on SR leukemia, 12.7%.
As to `O=C(Nc1ccc(N2CCNCC2)cn1)c1[nH]ncc1Nc1ncnc2sc3c(c12)CCC3`, the growth is 83.8% with EKVX NSCLC; 53.6% with SN12C renal; 72.6% in the test with UO-31 renal; 95.2% with TK-10 renal; -76.5% (active) in the test on ACHN renal; 54.3% with CAKI-1 renal. The growth is 70.2% in the test on A498 renal, -7.26% (active) with CCRF-CEM leukemia, 14.3% with MOLT-4 leukemia and 0.52% (active) in the test with SR leukemia.
Consider `Cc1ccc(NC2=CC(=O)C(=O)c3ccccc32)c(C)c1`, for which the growth was 143% with EKVX NSCLC; 44.1% in the test with SN12C renal; 71.2% in the test with UO-31 renal; 80.8% in the test with TK-10 renal; 15.9% with ACHN renal; 82.7% with CAKI-1 renal. Besides, the growth with A498 renal is 109%; in the test with CCRF-CEM leukemia, 43.7%; in the test on MOLT-4 leukemia, 36.9%; in the test with SR leukemia, 56.4%.
With `CNCCNc1nc2ccccc2c2c(=O)c3cccc(OC)c3sc12`, the growth in the test with EKVX NSCLC is 22.8%; in the test with SN12C renal, 45.2%; with UO-31 renal, 24.9%; in the test with TK-10 renal, 44.1%; with ACHN renal it was 12.5%; in the test on CAKI-1 renal, 36.1%. In addition, the growth with A498 renal is 3.67% (active); in the test with CCRF-CEM leukemia, 12.2%; in the test with MOLT-4 leukemia it was 0.177% (active); with SR leukemia, -1.21% (active).
On to `O=C(/C=C/c1ccc(Cl)cc1)c1ccc(Nc2nc(NCCO)nc(N3CCOCC3)n2)cc1`, for which the growth with EKVX NSCLC was 94%; in the test with SN12C renal, 88.4%; with UO-31 renal it was 56%; in the test with TK-10 renal, 111%; in the test with ACHN renal, 82.5%; with CAKI-1 renal it was 77.6%. For the same molecule, the growth in the test on A498 renal is 92.6%; in the test with CCRF-CEM leukemia it was 82.8%; with MOLT-4 leukemia, 71.3%; with SR leukemia it was 19.8%.
For the molecule `COc1ccc(C2Nc3ncnc(N)c3N=C3c4ccccc4C(=O)C32)cc1` (stereo not given), the growth in the test with EKVX NSCLC is 94.5%; in the test with SN12C renal, 140%; in the test with UO-31 renal, 67%; in the test with TK-10 renal, 123%; in the test on ACHN renal, 92.4%; in the test with CAKI-1 renal, 80.1%. In addition, the growth with A498 renal was 99.2%; in the test on CCRF-CEM leukemia, 97.9%; in the test with MOLT-4 leukemia it was 57.9%; in the test with SR leukemia it was 9.71% (active).
With `O=S1(=O)N(Cc2ccccc2)[C@@H](Cc2ccccc2)[C@H](O)[C@H](O)[C@H](Cc2ccccc2)N1Cc1ccccc1`, the growth with EKVX NSCLC is -1.3% (active); with SN12C renal, 5.15% (active); in the test on UO-31 renal it was 0% (active); in the test on TK-10 renal, 60.4%; in the test on ACHN renal it was -7.05% (active); in the test on CAKI-1 renal it was -19.1% (active). Moreover, the growth in the test with A498 renal was 18.5%; in the test on CCRF-CEM leukemia, 7.73% (active); in the test with MOLT-4 leukemia, 5.65% (active); in the test on SR leukemia it was 4.45% (active).
Turning to `NC1C(N)C(N)C1N` (stereo not given), the growth in the test with EKVX NSCLC is 121%; in the test with SN12C renal it was 96.8%; in the test on UO-31 renal it was 77.9%; with TK-10 renal it was 99.1%; in the test with ACHN renal, 96.8%; in the test with CAKI-1 renal, 101%. Also, the growth with A498 renal was 116%; in the test on CCRF-CEM leukemia, 85.1%; in the test on MOLT-4 leukemia, 83.7%; in the test on SR leukemia, 86.8%.
